# Test results taken from PMC7862700, “An all-to-all approach to the identification of sequence-specific readers for epigenetic DNA modifications on cytosine”.
# Columns and labels:
# Assay in all cases: DAPPL (digital affinity profiling via proximity ligation, sequencing); 10 mM Tris-HCl pH 7.5, 50 mM NaCl, 1 mM DTT, 4% glycerol, room temperature, 30 min; GST-TFs on glutathione beads, 16-mer random dsDNA library, 0.1% formaldehyde crosslink after washing; high values mean tight binding
# Conditions in all cases: protein: recombinant; tags: N-terminal GST; dsDNA, one strand shown
# FLI1 = target: T1, FLI1 (Homo sapiens, UniProt Q01543 1-452)
# T1 sequence: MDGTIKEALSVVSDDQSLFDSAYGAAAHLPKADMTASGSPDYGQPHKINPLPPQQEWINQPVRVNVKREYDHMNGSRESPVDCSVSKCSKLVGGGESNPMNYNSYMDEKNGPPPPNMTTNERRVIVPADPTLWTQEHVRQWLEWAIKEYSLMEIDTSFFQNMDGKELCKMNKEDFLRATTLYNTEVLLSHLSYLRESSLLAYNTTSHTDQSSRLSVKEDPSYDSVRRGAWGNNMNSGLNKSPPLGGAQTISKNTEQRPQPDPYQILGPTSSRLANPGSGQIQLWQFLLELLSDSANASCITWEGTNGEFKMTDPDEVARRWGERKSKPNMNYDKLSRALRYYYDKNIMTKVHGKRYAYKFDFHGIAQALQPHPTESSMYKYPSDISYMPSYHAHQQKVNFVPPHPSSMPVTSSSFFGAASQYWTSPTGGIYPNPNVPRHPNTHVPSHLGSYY
# Summary of the method: (§1)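 Pools were built from human transcription factors expressed in yeast as GST fusions, captured on glutathione beads and DNA-barcoded, along with a tag-only sample. Incubation with 200 nmole of a 16-mer random double-stranded DNA library lasted 30 min at room temperature in Tris/NaCl/DTT/glycerol buffer, and was followed by washing, 0.1% formaldehyde crosslinking, proximity ligation, PCR amplification and Illumina NextSeq500 sequencing. Binding signal is the quotient of each hexamer's read frequency for a factor and its frequency for the tag-only sample.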
# ELK1 = target: T2, ELK1 (Homo sapiens, UniProt P19419 1-428)
# T2 sequence: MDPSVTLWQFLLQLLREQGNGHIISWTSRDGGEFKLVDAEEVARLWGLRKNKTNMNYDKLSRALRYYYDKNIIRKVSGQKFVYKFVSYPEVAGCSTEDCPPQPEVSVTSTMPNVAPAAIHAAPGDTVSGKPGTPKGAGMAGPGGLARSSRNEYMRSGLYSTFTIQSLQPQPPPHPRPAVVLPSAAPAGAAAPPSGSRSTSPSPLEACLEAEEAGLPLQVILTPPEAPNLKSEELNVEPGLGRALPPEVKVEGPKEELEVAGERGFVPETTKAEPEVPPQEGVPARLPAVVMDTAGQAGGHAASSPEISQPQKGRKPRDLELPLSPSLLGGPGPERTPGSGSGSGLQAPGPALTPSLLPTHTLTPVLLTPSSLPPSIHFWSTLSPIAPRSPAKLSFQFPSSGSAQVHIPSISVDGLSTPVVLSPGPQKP
# Summary of the method: as §1
# GABPA = target: T3, GABPA (Homo sapiens, UniProt Q06546 1-454)
# T3 sequence: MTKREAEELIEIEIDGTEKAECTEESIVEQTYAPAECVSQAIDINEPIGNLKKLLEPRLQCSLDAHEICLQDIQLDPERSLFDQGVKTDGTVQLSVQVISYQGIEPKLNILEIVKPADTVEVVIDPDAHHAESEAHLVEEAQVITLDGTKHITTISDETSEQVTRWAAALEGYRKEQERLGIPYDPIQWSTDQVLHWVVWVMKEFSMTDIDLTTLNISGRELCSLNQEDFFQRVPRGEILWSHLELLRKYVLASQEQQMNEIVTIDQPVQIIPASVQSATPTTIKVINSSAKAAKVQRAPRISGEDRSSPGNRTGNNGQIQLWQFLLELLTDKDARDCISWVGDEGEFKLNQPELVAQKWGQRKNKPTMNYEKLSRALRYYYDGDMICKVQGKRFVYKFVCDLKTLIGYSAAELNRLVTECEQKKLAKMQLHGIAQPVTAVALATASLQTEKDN
# Summary of the method: as §1
# ERG = target: T4, ERG (Homo sapiens, UniProt P11308 1-479)
# T4 sequence: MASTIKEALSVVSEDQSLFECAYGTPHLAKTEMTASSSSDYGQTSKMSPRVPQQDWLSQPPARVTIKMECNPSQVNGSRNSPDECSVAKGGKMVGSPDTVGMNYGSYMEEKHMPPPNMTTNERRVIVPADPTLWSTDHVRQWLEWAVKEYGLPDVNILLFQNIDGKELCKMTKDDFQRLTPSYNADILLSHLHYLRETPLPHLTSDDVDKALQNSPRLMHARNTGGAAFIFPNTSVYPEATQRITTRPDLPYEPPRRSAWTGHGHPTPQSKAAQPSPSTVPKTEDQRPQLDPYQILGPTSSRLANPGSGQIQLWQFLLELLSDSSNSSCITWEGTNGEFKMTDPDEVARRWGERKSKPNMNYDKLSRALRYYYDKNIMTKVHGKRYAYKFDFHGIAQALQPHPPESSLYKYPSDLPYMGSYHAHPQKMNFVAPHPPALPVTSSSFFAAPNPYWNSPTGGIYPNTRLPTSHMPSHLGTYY
# Summary of the method: as §1
# ELF1 = ELF1 (Homo sapiens, UniProt P32519 1-619)
# Sequence of ELF1 (P32519 whole entry): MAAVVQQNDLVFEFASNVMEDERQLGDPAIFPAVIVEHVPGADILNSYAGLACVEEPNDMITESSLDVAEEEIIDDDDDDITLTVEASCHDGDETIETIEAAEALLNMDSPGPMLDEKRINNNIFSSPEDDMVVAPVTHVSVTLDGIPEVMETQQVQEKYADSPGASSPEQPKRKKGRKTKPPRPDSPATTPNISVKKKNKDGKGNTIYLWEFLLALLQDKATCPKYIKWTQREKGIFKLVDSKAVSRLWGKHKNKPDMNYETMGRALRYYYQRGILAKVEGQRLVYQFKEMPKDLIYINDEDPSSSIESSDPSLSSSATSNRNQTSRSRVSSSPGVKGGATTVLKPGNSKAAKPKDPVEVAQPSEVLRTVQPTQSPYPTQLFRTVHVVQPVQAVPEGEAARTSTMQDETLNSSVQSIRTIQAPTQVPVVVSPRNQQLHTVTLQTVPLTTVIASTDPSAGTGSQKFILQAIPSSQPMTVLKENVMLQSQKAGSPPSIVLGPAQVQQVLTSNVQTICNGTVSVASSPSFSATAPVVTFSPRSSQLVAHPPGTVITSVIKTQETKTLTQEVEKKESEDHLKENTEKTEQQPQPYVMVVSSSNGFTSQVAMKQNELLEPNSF
# Summary of the method: as §1
# EHF = target: T5, EHF (Homo sapiens, UniProt Q9NZC4 1-300)
# T5 sequence: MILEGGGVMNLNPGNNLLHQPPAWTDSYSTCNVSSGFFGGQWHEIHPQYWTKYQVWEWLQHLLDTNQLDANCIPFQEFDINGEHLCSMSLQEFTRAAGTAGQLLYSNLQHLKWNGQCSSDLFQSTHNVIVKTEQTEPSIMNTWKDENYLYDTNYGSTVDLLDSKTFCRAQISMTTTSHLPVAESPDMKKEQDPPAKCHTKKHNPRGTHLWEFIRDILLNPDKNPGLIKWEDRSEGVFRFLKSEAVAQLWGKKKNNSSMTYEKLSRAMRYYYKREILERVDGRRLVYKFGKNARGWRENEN
# Summary of the method: as §1
# SPI1 = SPI1 (Homo sapiens, UniProt P17947 1-270)
# Summary of the method: as §1
# SPIB = SPIB (Homo sapiens, UniProt Q01892 1-262)
# Sequence of SPIB (Q01892 whole entry): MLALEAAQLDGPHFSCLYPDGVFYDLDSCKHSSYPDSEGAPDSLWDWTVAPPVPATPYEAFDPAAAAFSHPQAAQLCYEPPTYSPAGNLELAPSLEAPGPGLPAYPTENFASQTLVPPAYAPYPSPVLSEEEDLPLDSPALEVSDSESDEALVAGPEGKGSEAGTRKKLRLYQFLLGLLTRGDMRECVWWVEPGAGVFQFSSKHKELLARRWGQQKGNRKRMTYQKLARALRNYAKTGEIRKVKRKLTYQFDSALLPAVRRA
# Summary of the method: as §1
# ELK3 = target: T6, ELK3 (Homo sapiens, UniProt P41970 1-407)
# T6 sequence: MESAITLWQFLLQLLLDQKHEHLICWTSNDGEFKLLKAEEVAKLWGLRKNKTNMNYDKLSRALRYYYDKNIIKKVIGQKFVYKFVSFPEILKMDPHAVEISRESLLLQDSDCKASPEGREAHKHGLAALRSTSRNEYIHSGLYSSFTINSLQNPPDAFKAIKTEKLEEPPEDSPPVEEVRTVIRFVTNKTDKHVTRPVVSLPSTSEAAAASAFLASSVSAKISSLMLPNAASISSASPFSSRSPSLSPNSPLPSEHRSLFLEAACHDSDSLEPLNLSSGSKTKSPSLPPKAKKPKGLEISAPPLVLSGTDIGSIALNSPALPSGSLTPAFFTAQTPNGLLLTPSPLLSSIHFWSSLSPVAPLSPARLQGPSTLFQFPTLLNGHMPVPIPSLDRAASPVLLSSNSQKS
# Summary of the method: as §1
sequence,measurement,setting,value
GTCCCG,binding signal,FLI1,"1.29 fold enrichment (6-mer frequency, TF over GST control)"
same,binding signal,ELK1,"1.2 fold enrichment (6-mer frequency, TF over GST control)"
same,binding signal,GABPA,"1.21 fold enrichment (6-mer frequency, TF over GST control)"
same,binding signal,ERG,"1.22 fold enrichment (6-mer frequency, TF over GST control)"
same,binding signal,ELF1,"1.24 fold enrichment (6-mer frequency, TF over GST control)"
same,binding signal,EHF,"1.2 fold enrichment (6-mer frequency, TF over GST control)"
same,binding signal,SPI1,"1.21 fold enrichment (6-mer frequency, TF over GST control)"
same,binding signal,SPIB,"1.32 fold enrichment (6-mer frequency, TF over GST control)"
same,binding signal,ELK3,"1.26 fold enrichment (6-mer frequency, TF over GST control)"
TGCACG,binding signal,FLI1,"1.12 fold enrichment (6-mer frequency, TF over GST control)"
same,binding signal,ELK1,"1.06 fold enrichment (6-mer frequency, TF over GST control)"
same,binding signal,GABPA,"1.18 fold enrichment (6-mer frequency, TF over GST control)"
same,binding signal,ERG,"1.03 fold enrichment (6-mer frequency, TF over GST control)"
same,binding signal,ELF1,"1.16 fold enrichment (6-mer frequency, TF over GST control)"
same,binding signal,EHF,"1.22 fold enrichment (6-mer frequency, TF over GST control)"
same,binding signal,SPI1,"1.12 fold enrichment (6-mer frequency, TF over GST control)"
same,binding signal,SPIB,"1.23 fold enrichment (6-mer frequency, TF over GST control)"
same,binding signal,ELK3,"1.15 fold enrichment (6-mer frequency, TF over GST control)"
CGTCCG,binding signal,FLI1,"1.31 fold enrichment (6-mer frequency, TF over GST control)"
same,binding signal,ELK1,"1.27 fold enrichment (6-mer frequency, TF over GST control)"
same,binding signal,GABPA,"1.24 fold enrichment (6-mer frequency, TF over GST control)"
same,binding signal,ERG,"1.27 fold enrichment (6-mer frequency, TF over GST control)"
same,binding signal,ELF1,"1.28 fold enrichment (6-mer frequency, TF over GST control)"
same,binding signal,EHF,"1.36 fold enrichment (6-mer frequency, TF over GST control)"
same,binding signal,SPI1,"1.08 fold enrichment (6-mer frequency, TF over GST control)"
same,binding signal,SPIB,"1.41 fold enrichment (6-mer frequency, TF over GST control)"
same,binding signal,ELK3,"1.36 fold enrichment (6-mer frequency, TF over GST control)"
